# Test results taken from the supplement of paper PMC10338343.
# ± gives the standard deviation.
# Tested on: EfPiwi piRISC loaded with piRNA #1 (26 nt)
# Assay: pre-steady-state target cleavage rate (min^-1); auxiliary factor: 500 nM Ephydatia muelleri Gtsf1; guide: piRNA #1 5'p-UGAGGUAGUAGGUUGUAUAGUAUCCA; MIWI and MILI are mouse PIWI proteins and EfPiwi is from a freshwater sponge; tags in brackets are library labels; higher = faster piRNA-guided slicing of the target
# Method: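 Cleave-'n-Seq: a library of target RNAs (target site in constant flanks) at […] was incubated with 1 nM active freshwater sponge Ephydatia fluviatilis Piwi piRISC (synthetic 5'-monophosphorylated piRNA guide) with or without 500 nM EmGtsf1 at 33 °C for 1 min to 16 h. Uncleaved targets were sequenced and the pooled three trials fitted to a burst-and-steady-state model to give the pre-steady-state cleavage rate (min^-1). Sequence is the target site only. Fits with R² ≤ 0 are excluded.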
row,Sequence,pre-steady-state target cleavage rate
1,GGAGUGGAAACUAUACAAGCUACUACCUCA,0.00579 ± 0.0027
2,GGAGAGGAUACUAUACAACCAACUACCACA,0.00388 ± 0.0019
3,GGAGAGGAUCUAUACAACCUACUACCUCA,0.00612 ± 0.0048
4,GGAGACCUAUCUAUACAACCUACUACCUCG [g2:g20:cont:t1G],0.061 ± 0.024
5,GGAGACGAUACUAUACAUCCUACUUCCUCA,0.00415 ± 0.0023
6,GGAGACGAAACUAAACAACCUACUACCUCA,0.00324 ± 0.0032
7,GGAGACGAUACUAUACUACCUACUUCCUCA,0.00224 ± 0.0016
8,GGAGACGUUACUAUAGAACCUACUACCUCA,0.0026 ± 0.0023
9,GGAGUGGAUACUAUAACAACCUACUACCUCA,0.0556 ± 0.021
10,GGAGACCUAACUAUACAACGUACUACCACA,0.0055 ± 0.0049
11,GGAGUGCAUACUAUACAACCUAGUACCUCA,0.00414 ± 0.0018
12,GGAGACCUAUCUAUACAACCUACUACGAGA,0.00279 ± 0.0027
13,GGAGACCUUACAUACAACCUACUACCUCA,0.00863 ± 0.0045
14,GGAGACGAUUCUAUACAACCUACUUCCUCA,0.00271 ± 0.0022
15,GGAGACGAUACUAUACACACCUACUACCUCA,0.0061 ± 0.0026
16,GGAGUGGAUACUAUACAACCUACUACCUACA,0.068 ± 0.024
17,GGAGUGGAUACUAUACAACCUAGUUCCUCA,0.00239 ± 0.0021
18,GGAGUGGAUACUAUACAAGCUACUUCCUCA,0.00402 ± 0.0022
19,GGAGACGUUACAAUACAACCUACUACCUCA,0.0105 ± 0.0045
20,GGAGACCUUACUAUACUACCUACUACCUCA,0.00739 ± 0.0039

row,Sequence,pre-steady-state target cleavage rate
1,GGAGAUGAUACUAUACAACCUACUACCUCA,0.193 ± 0.068
2,GGAGACGAUCUAUACAACCUACUACCUCA,0.0198 ± 0.01
3,GGAGACCUAUGAAUACAACCUACUACCUCA [g2:g18:cont:t1A],0.00706 ± 0.0032
4,GGAGUGGAUACUAUAUAACCUACUACCUCA,0.117 ± 0.045
5,GGAGAGGAUACUAAACAACCUUCUACCUCA,0.00394 ± 0.0023
6,GGAGAGGAUACUAUACAAGCUACAACCUCA,0.00258 ± 0.0015
7,GGAGAGGAUAUUAUACAACCUACUACCUCA,0.0615 ± 0.023
8,GGAGUGGUACUAUACAACCUACUACCUCA,0.00812 ± 0.0044
9,GGAGAGGAUACAAUACAACCUACUACCACA,0.00265 ± 0.0022
10,GGAGUGGAUACUAUACAACCUAAUACCUCA,0.00389 ± 0.0016
11,GGAGAGGAAACUAUACAACCUACUAGCUCA,0.00276 ± 0.0019
12,GGAGUGGAUAGUAUACAACCUAGUACCUCA,0.00264 ± 0.0018
13,GGAGACGAUACUAUACAAGCUACUACCACA,0.00387 ± 0.0017
14,GGAGACGAUACUAUACAACCUAGAUCCUCA,0.00272 ± 0.0017
15,GGAGUGGAUACUAUACCACCUACUACCUCA,0.0104 ± 0.004
16,GGAGUGGAUACUAUUACAACCUACUACCUCA,0.131 ± 0.047
17,GGAGACCAUACUAUACAACCAACUACCUCA,0.00627 ± 0.0022
18,GGAGACGAUACUUAUACAACCUACUACCUCA,0.0473 ± 0.017
19,GGAGACCUUACAUAUACAACCUACUACCUCA,0.00546 ± 0.0041
20,GGAGAGGAUUCUAUACAAGCUACUACCUCA,0.00384 ± 0.0028
